TIM10 inh = growth inhibitors of isogenic TIM10 control yeast, primary screen, counter-screen for tim10-1 yeast inhibitor project, luminescence, uHTS | S. cerevisiae TIM10 strain growth, BacTiter-Glo luminescence, 24 h | inhibition, % at 10 µM | 330,000 compounds, 1.4% hits;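 active means inhibition of 40% or more at the single tested concentration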;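 further: wild-type TIM10 isogenic control strain grown at permissive 25 °C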
SKKanGAS inh = S. pyogenes SKKanGAS growth inhibitors in kanamycin, primary screen, streptokinase expression inhibitor project, SKKanGAS strain, BacTiter-Glo luminescence; 300,000 compounds, 1.3% hits; inhibition, % at 7.5 µM; 6 h;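 active means mean replicate score, as percent of positive control median, at least 50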;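 further: strain carries kanamycin resistance gene driven by streptokinase promoter and grows in 40 µg/ml kanamycin; loss of luminescence reflects streptokinase promoter inhibition or plain growth inhibition; 0% = median of DMSO wells and 100% = positive control at its reference dose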
tim23-1 inh = growth inhibitors of tim23-1 mutant yeast, primary screen, luminescence, uHTS; AID 463212, 2010; inhibition, % at 20 µM; S. cerevisiae tim23-1 growth, BacTiter-Glo luminescence, 24 h; 330,000 compounds, 1.3% hits;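 active means growth inhibition of the mutant yeast at or above 50%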;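 further: temperature-sensitive mutant grown at 25 °C; plate controls were DMSO-treated mutant yeast for no effect and medium wells lacking yeast for full effect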
tim10-1 inh = growth inhibitors of tim10-1 mutant yeast, primary screen, luminescence, uHTS; S. cerevisiae tim10-1 ts strain growth, BacTiter-Glo, 24 h; inhibition, % at 20 µM; 330,000 compounds, 2.2% hits; AID 463190, 2010;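 active means inhibition of at least 40%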;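 further: mutant grown at 25 °C; 0% = DMSO wells with yeast and 100% = wells holding no yeast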
PfHsp90 set2 = growth inhibition of PfHsp90-expressing yeast, primary screen, antimalarial PfHsp90 inhibitor project, S. cerevisiae, BacTiter-Glo luminescence, single point, set 2. 310,000 compounds, 0.32% hits. AID 504621, 2011. inhibition, % at 9.4 µM. BacTiter-Glo ATP, 48 h; yeast lacking PDR1 and PDR3 efflux regulators;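 active means every replicate shows inhibition above about 80%, whatever the replicate mean, limit read from the data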;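 further: 0% = DMSO neutral controls and 100% = 20 µM radicicol positive controls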
NALP3 yeast inh = NALP3 inflammasome inhibitors in reconstituted yeast, primary screen, luminescence, uHTS. Yeast reconstituted NLRP3/ASC/caspase-1, beta-gal luminescence, 24 h. inhibition, % at 10 µM. 330,000 compounds, 0.39% hits;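 active means inhibition of 50% or more; inactive means inhibition below 50%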;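 further: plate controls were induced DMSO wells for no effect and uninduced yeast grown without galactose for full effect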
tim10-1 confirm = growth inhibitors of tim10-1 mutant yeast, confirmation, single concentration, luminescence, S. cerevisiae | shares compounds with tim10-1 inh | S. cerevisiae tim10-1 ts strain growth, BacTiter-Glo, 24 h | inhibition, % at 20 µM | 7,400 compounds, 56% hits | AID 463213, 2010;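 active means inhibition of yeast growth at or above a set limit in either of two repeat tests at 20 µM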;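 further: tim10-1 mutant grown at permissive 25 °C to find synthetic lethal compounds; 0% = DMSO yeast wells and 100% = medium wells without yeast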
TIM10 conf = growth inhibitors of wild-type TIM10 yeast, confirmation, counter-screen for tim10-1 synthetic lethality project, single concentration, luminescence, S. cerevisiae | AID 463215, 2010 | 4,600 compounds, 63% hits | S. cerevisiae tim10 strain growth, BacTiter-Glo luminescence, 24 h | shares compounds with TIM10 inh | inhibition, % at 10 µM;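 active means inhibition of yeast growth at or above a set limit in either of two replicates at 10 µM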;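 further: this counterscreen used the strain with wild-type TIM10; 0% = yeast with DMSO and 100% = medium wells lacking yeast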
Numbers without * were called inactive; nt = no result given. Shown are actives, neighbours in structure and some others; about 4.6% of the full set was active somewhere.

SMILES | TIM10 inh | SKKanGAS inh | tim23-1 inh | tim10-1 inh | PfHsp90 set2 | NALP3 yeast inh | tim10-1 confirm | TIM10 conf
Cc1ccccc1C(OCC(O)CN1CCC(C(N)=O)CC1)c1ccccc1 (configuration not stated) | 2 | -4 | 8 | -14 | -1 | 11 | nt | nt
CN=C(Nc1ccc(Br)cc1)SC1CC(=O)N(c2ccc(OC)cc2)C1=O (configuration not stated) | 45* | 4 | 18 | 41* | -14 | 6 | 22 | 27
CCOC(=O)CSc1nnc(CNC(=O)c2ccc([N+](=O)[O-])cc2)n1C | 16 | -9 | 4 | 15 | -20 | 8 | nt | nt
Cc1[nH]n(-c2ccccc2)c(=O)c1N=Nc1c(O)cc(S(=O)(=O)N(C)C)c2ccccc12 | 30 | 85* | 44 | 43* | 18 | 20 | 21 | nt
COc1ccc(C(C[N+](=O)[O-])c2c(C)cc3ccccn23)cc1 (configuration not stated) | 9 | -1 | 47 | 30 | -9 | 14 | nt | nt
Cc1ccccc1NC1=NC(=S)N(c2ccccc2)C12CCCCC2 | 50* | -1 | 50 | 54* | -26 | 9 | 46* | -39
O=C(Nc1cccc(NC(=O)c2ccc(-c3ccc(Br)cc3)o2)c1)c1ccccc1 | -40 | 27 | -10 | 1 | -16 | 10 | nt | nt
CCOC(=O)Cc1cnc(NC(=O)CSc2nc(N)cc(N)n2)s1 | -2 | -4 | 7 | -6 | 3 | 0 | nt | nt
CCn1c2ccccc2c2cc(NC(=O)COC(=O)c3cc(S(N)(=O)=O)c(Cl)cc3Cl)ccc21 | -22 | -2 | -19 | -1 | 7 | 4 | nt | nt
COc1ccc(CNC(=S)N/N=C/c2ccncc2)cc1 | 34 | -4 | -14 | 35 | -12 | 5 | nt | nt
CSc1nc(=S)n(-c2cc(C)ccc2C)c(C)c1C(C)=O | -3 | 1 | 16 | 16 | -15 | 14 | nt | nt
COC(=O)N/N=C/c1c(C)c(C(=O)c2ccc(F)cc2)n2ccccc12 | 22 | -4 | 26 | 30 | 38 | 33 | nt | nt
O=C(C[n+]1cn(C(F)F)c2ccccc21)c1ccc(OC(F)F)cc1 | 53* | 0 | 49 | 56* | -45 | -6 | 47* | 39*
O=C(Nc1ccnn1C1CCN(C(=O)Cc2cccc(Cl)c2)CC1)C1CC1 | -2 | -2 | 12 | -10 | -6 | 12 | nt | nt
CCCCNC(=S)Nc1ccc(SC(F)F)cc1 | 41* | -13 | 43 | 53* | -2 | 3 | 36* | 30*
O=C(CCc1ccc(Oc2cc([N+](=O)[O-])cc([N+](=O)[O-])c2)cc1)N1CCCCC1 | 54* | 1 | 11 | 57* | -5 | 8 | 35* | 48*
CN(C)c1ccc(/C=N/n2c(-c3ccccc3Br)n[nH]c2=S)cc1 | 41* | 5 | 44 | 42* | 41 | 6 | 24 | 24
COc1ccc(C2=CC(c3ccc(OC)c(OC)c3)NC(=S)N2)cc1 (configuration not stated) | 7 | 6 | 4 | 12 | 4 | -9 | nt | nt
C=CCc1ccc(OCCOc2cccc3ccc(C)nc23)c(OC)c1 | 52* | -8 | 46 | 42* | nt | 6 | 32* | 31*
Cc1ccc(NC(=O)CC2SC(=O)N(c3ccccc3)C2=O)cc1 (configuration not stated) | 41* | -2 | 46 | 49* | 7 | 1 | 42* | -9
COc1ccc(S(=O)(=O)N2CCC(C(=O)NCc3ccncc3)CC2)cc1C | 9 | 0 | 0 | -18 | 9 | 22 | nt | nt
CN(CCCNC(=O)c1cc2c(Cl)nc3ccccc3c2s1)Cc1ccccc1 | 43* | 9 | 11 | 53* | 1 | 29 | 41* | 44*
N/C(=N\OC(=O)CC1CCCCC1)c1cccc([N+](=O)[O-])c1 | 46* | -2 | 38 | 56* | 15 | 6 | 65* | 36*
CCOC(=O)N1CCN(c2ncnc3c2oc2nc(C(C)C)c4c(c23)CCC4)CC1 | 46* | -1 | 41 | 44* | nt | 15 | 34* | 37*
Cc1cc(C)c(S(=O)(=O)c2ccccc2)c(OC(=O)c2c(F)cccc2F)n1 | 30 | -16 | 46 | 31 | -17 | 18 | nt | nt
SMILES | TIM10 inh | SKKanGAS inh | tim23-1 inh | tim10-1 inh | PfHsp90 set2 | NALP3 yeast inh | tim10-1 confirm | TIM10 conf
CN(C1=C(N2CCOCC2)C(=O)c2ccccc2C1=O)c1ccccc1 | 12 | 7 | 42 | 45* | 4 | 34 | 20 | nt
Cc1cc(C(=O)COC(=O)c2cccnc2Cl)c(C)n1-c1c(C)n(C)n(-c2ccccc2)c1=O | -3 | -15 | 9 | 21 | 6 | 6 | nt | nt
Cc1c(C(=O)N(C)c2ccc(Cl)cc2)cnn1-c1ccccc1 | -6 | 1 | 23 | 18 | 7 | 12 | nt | nt
Cc1ccc(Nc2nc(N)nc(CSc3nc4ccccc4s3)n2)cc1 | 47* | 9 | 40 | 47* | 3 | 30 | 28 | 27
O=C(c1ccc(F)cc1)C(CN1CCOCC1)c1ccccc1 (configuration not stated) | 57* | -5 | 49 | 53* | -10 | 42 | 36* | 64*
Cc1cccc(/C=C/C(=O)c2ccc([N+](=O)[O-])o2)c1 | 89* | 56* | 45 | 53* | 103* | 34 | 7 | 98*
CC(=O)C1=NN(c2ccccc2)C(c2ccc3c(c2)OCO3)N1c1ccc(N2CCOCC2)cc1 (configuration not stated) | 20 | -16 | 17 | 11 | -2 | 26 | nt | nt
CCN(CC)C(=O)COc1ccc(/C=N/NC(=O)c2cc(-c3ccccc3OC)nc3ccccc23)cc1OC | -6 | 9 | 9 | -7 | 12 | 19 | nt | nt
O=C(c1ccc([N+](=O)[O-])s1)N1CCN(c2ccccc2)CC1 | 60* | 4 | 31 | 53* | 3 | 12 | 47* | 50*
CCOc1cc(/C=C/C(=O)c2ccc(C)cc2)ccc1OCC(=O)N(C)C | 45* | 0 | 43 | 50* | -30 | 10 | 35* | -27
COc1ccccc1-c1c(C)nn2c(N3CCCCCC3)cc(C)nc12 | 41* | 2 | 49 | 56* | 11 | 33 | 41* | 34*
Cn1c(SCc2c(Cl)cccc2Cl)nnc1-c1cccs1 | 48* | nt | 44 | 48* | -6 | 43 | 35* | 34*
CCOC(=O)C(C(=O)OCC)C(Nc1cccc(Br)c1)c1ccccc1 (configuration not stated) | 53* | -5 | 42 | 55* | 32 | 44 | 37* | 43*
